According to PubChem BioAssay (NCATS):
Results filed as inconclusive are left out. Active and inactive are the calls of the source. Unless noted, calls follow the shape of the full dose curve.

How the values were obtained:
[1] = target: Estrogen receptor (Homo sapiens) (UniProt P03372); assay: qHTS assay for small molecule antagonists of estrogen receptor alpha signaling (AID 588513; active = well fitted curve in the direction sought with a large enough effect in the signal ratio, with a control signal flat, not every such curve was filed as active; the % refers to the signal ratio; also: % is scaled to controls: 0 for no effect and ±100 for the full control effect)
Estrogen receptor (Homo sapiens), sequence (P03372 whole entry, looked up): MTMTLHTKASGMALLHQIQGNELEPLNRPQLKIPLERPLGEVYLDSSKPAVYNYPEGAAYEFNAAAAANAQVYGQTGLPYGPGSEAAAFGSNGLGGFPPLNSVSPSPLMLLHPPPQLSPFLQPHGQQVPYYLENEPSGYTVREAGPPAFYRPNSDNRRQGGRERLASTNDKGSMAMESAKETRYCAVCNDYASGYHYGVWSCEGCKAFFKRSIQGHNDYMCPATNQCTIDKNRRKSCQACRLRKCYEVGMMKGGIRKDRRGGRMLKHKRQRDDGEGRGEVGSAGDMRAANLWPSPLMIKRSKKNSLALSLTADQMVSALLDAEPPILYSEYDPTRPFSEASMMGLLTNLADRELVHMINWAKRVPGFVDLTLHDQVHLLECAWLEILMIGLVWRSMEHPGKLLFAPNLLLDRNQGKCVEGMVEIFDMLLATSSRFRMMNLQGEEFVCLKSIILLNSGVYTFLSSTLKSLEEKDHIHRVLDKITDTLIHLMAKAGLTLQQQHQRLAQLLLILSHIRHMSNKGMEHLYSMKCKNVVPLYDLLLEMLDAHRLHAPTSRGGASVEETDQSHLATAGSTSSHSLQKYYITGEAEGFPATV
In short: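 Beta-lactamase reporter, antagonist mode, HEK 293 GripTite cells; 0.5nM E2 stimulus, 18 h, 37 C; CCF4 dye 2 h RT; fluorescence. IC50 and efficacy from Hill fits, normalized to E2 and DMSO.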

[2] = target: Estrogen receptor (Homo sapiens) (UniProt P03372); assay: qHTS assay for small molecule agonists of estrogen receptor alpha signaling (AID 588514);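 also: 0% = vehicle only and 100% = reference agonist; nearly all actives have a fitted effect of over 70% in size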
In short: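 Reporter-gene assay. […] controls beta-lactamase in HEK 293 GripTite cells; after 18 hrs with compound, CCF4 substrate is added for 2 hrs and fluorescence is read.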

[3] = target: Androgen receptor (Homo sapiens) (UniProt P10275); assay: qHTS assay for small molecule agonists of androgen receptor signaling (AID 588515; active = well fitted curve in the direction sought with a large enough effect in the signal ratio, with a control signal flat; the % refers to the signal ratio; also: % is scaled to controls: 0 for no effect and ±100 for the full control effect); conditions: AR-UAS-bla HEK293, beta-lactamase ratio, agonist 16 h; stronger effect = higher value
Androgen receptor (Homo sapiens), sequence (P10275 whole entry, looked up): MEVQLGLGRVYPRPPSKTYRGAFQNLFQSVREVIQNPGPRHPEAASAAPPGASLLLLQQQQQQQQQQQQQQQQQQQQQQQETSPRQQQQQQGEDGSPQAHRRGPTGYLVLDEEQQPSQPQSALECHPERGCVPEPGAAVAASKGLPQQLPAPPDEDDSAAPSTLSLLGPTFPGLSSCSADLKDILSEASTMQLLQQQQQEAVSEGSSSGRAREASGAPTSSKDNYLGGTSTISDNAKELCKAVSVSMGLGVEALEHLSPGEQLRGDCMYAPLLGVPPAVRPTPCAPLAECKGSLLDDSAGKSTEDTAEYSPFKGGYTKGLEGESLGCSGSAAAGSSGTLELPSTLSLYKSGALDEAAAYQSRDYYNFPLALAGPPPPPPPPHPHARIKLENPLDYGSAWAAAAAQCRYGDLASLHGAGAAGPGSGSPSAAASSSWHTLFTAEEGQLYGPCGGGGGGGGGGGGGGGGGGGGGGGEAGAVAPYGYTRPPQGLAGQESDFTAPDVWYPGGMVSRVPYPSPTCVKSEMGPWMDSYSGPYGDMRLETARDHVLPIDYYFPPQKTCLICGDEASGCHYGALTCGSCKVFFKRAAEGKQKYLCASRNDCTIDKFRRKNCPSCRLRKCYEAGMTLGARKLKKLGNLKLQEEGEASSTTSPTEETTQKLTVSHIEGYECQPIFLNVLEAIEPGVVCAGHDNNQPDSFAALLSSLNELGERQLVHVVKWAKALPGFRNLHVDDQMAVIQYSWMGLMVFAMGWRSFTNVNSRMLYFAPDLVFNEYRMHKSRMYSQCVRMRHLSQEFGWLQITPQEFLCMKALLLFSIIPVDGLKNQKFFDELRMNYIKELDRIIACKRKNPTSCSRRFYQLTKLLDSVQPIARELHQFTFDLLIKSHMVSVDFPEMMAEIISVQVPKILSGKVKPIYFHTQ
In short: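 EC50 and efficacy came from Hill fits of titrations (up to 92 uM) normalized to 30 nM R1881 as 100% and DMSO as 0%. Compound exposure was 16 h at 37 C on AR-UAS-bla HEK293 cells, with a 405/460/530 nm CCF4 fluorescence read.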

[4] = target: Androgen receptor (Homo sapiens) (UniProt P10275); assay: qHTS assay for small molecule antagonists of androgen receptor signaling (AID 588516; active = well fitted curve in the direction sought with a large enough effect in the signal ratio, with a control signal flat, not every such curve was filed as active; the % refers to the signal ratio; also: % is scaled to controls: 0 for no effect and ±100 for the full control effect)
In short: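 HEK293 AR-UAS-bla cells, 10% dialyzed FBS medium; cpd titration + R1881 10 nM final, 16 h 37 C; CCF4 2 h RT; FRET ratio; IC50/efficacy via Hill fit.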

[5] = target: Bile acid receptor (Homo sapiens) (UniProt Q96RI1); assay: qHTS assay for small molecule antagonists of farnesoid X receptor signaling (AID 588526); also: % is scaled to controls: 0 for no effect and ±100 for the full control effect
Bile acid receptor (Homo sapiens), sequence (Q96RI1 whole entry, looked up): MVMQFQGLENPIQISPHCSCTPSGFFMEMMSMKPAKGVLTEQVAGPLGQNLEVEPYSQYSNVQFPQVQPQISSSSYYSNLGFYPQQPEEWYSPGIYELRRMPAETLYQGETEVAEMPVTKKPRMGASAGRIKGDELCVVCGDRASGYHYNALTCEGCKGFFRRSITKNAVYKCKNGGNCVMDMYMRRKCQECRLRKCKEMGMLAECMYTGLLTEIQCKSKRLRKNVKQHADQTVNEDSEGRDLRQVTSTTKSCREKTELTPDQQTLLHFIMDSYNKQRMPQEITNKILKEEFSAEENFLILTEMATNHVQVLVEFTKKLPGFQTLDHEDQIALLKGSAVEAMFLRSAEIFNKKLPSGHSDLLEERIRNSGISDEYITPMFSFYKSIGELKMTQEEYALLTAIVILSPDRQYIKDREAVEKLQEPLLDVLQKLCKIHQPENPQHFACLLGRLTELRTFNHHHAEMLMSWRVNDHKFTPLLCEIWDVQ
In short: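 Beta-lactamase reporter antagonist mode: HEK293T FXR-UAS-bla cells, titrated compound, CDCA stimulation, 16 h 37 C, CCF4 dye 2 h RT. Data normalized to CDCA 50 uM and DMSO; Hill-fit IC50.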

[6] = target: Bile acid receptor (Homo sapiens) (UniProt Q96RI1); assay: qHTS assay for small molecule agonists of farnesoid X receptor signaling (AID 588527); conditions: HEK293T FXR-UAS-bla, beta-lactamase ratio, 16 h; activation: stronger effect = higher value;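 also: series mostly up to about 77 µM; 0% = vehicle basal and 100% = reference agonist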
In short: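 Read-out: beta-lactamase reporter fluorescence with CCF4 substrate in GeneBLAzer FXR-UAS-bla HEK293T cells, after 16 h compound exposure at 37 C. Response scaled between DMSO basal (0%) and chenodeoxycholic acid at 100 uM (100%).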

[7] = target: Glucocorticoid receptor (Homo sapiens) (UniProt P04150); assay: qHTS assay for small molecule antagonists of glucocorticoid receptor signaling (AID 588533; active = well fitted inhibition curve with a large enough effect in the signal ratio, with a control signal flat, not every such curve was filed as active; the % refers to the signal ratio)
In short: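 Antagonist-mode qHTS: compound titrations added to GRE-bla HeLa cells, then dexamethasone 2 nM final; 18 h, 37 C. CCF4 FRET fluorescence normalized to dexamethasone and DMSO; IC50 from Hill fit.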

[8] = target: Peroxisome proliferator-activated receptor delta (Homo sapiens) (UniProt Q03181); assay: qHTS assay for small molecule agonists of peroxisome proliferator-activated receptor delta signaling (AID 588534);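 also: 0% = DMSO basal wells and 100% = positive control agonist at 10 µM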
Peroxisome proliferator-activated receptor delta (Homo sapiens), sequence (Q03181 whole entry, looked up): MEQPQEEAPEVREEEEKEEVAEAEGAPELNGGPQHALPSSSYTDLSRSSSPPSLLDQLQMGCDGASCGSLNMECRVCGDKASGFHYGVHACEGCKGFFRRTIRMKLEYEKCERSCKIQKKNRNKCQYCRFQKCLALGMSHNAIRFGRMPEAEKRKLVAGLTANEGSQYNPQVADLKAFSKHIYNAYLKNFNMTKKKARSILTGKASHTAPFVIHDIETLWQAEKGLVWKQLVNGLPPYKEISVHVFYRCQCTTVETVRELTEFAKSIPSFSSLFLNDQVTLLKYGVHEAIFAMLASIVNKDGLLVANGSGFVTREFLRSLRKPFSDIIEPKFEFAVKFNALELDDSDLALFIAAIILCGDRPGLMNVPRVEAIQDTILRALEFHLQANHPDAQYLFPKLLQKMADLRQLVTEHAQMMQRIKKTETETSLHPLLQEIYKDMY
In short: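 Reporter cells were plated and held 5 hrs at 37 C before compounds were added. After 18 hrs at 37 C, CCF4 dye was loaded for 2 hrs at RT and fluorescence measured.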

[9] = qHTS assay for small molecule antagonists of peroxisome proliferator-activated receptor delta signaling (AID 588535; active = well fitted inhibition curve with a large enough effect in the signal ratio, with a control signal flat, not every such curve was filed as active; the % refers to the signal ratio;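 as to max response: cells co-treated with a PPAR-delta agonist as stimulator during compound exposure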); conditions: HEK293T PPARd-UAS-bla, beta-lactamase FRET ratio, 18 h; 460 nm channel
In short: (§1)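 Cell-based beta-lactamase assay in antagonist mode: 4000 HEK293T PPAR-delta-UAS-bla cells per well, 5 hr preincubation then 18 hr compound incubation at 37 C. IC50 obtained by Hill equation fitting.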

[10] = target: Peroxisome proliferator-activated receptor delta (Homo sapiens) (UniProt Q03181); assay: as above
In short: as §1

[11] = target: Peroxisome proliferator-activated receptor gamma (Homo sapiens) (UniProt P37231); assay: qHTS assay for small molecule agonists of peroxisome proliferator-activated receptor gamma signaling (AID 588536; active = well fitted curve in the direction sought with a large enough effect in the signal ratio, with a control signal flat, not every such curve was filed as active; the % refers to the signal ratio;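 also: 0% = DMSO basal wells and 100% = rosiglitazone at 2 µM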)
Peroxisome proliferator-activated receptor gamma (Homo sapiens), sequence (P37231 whole entry, looked up): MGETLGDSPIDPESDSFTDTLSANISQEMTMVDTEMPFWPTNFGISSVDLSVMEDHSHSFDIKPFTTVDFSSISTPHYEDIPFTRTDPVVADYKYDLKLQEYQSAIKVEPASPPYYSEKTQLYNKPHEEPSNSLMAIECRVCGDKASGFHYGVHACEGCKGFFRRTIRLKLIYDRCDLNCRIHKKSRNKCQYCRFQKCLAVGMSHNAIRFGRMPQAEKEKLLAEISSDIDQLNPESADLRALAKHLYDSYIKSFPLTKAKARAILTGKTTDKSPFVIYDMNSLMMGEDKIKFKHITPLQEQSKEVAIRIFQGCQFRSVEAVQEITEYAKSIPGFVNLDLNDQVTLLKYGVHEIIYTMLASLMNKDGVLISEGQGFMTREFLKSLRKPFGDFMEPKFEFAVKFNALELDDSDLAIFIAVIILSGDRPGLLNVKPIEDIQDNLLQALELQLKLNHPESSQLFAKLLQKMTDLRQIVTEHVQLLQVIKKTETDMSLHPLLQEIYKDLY
In short: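 Test agents, titrated, stimulated HEK293 UAS-bla cells overnight (16 h, 37 C). Substrate CCF4 was then added for two hours at room temperature before fluorescence reading.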

[12] = target: Peroxisome proliferator-activated receptor gamma (Homo sapiens) (UniProt P37231); assay: qHTS assay for small molecule antagonists of peroxisome proliferator-activated receptor gamma signaling (AID 588537; active = well fitted inhibition curve with a large enough effect in the signal ratio, with a control signal flat, not every such curve was filed as active; the % refers to the signal ratio;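 also: reporter cells co-stimulated with 50 nM rosiglitazone agonist during compound treatment; % of control where 0% means no effect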)
In short: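 Inhibitors of agonist-stimulated UAS-bla reporter activity were sought in HEK293 cells; rosiglitazone (50 nM) defined full signal and DMSO baseline. Curves fitted to Hill model gave IC50 and efficacy.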

[13] = target: Vitamin D3 receptor (Homo sapiens) (UniProt P11473); assay: qHTS assay for small molecule agonists of vitamin D receptor signaling (AID 588543);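 also: 0% = DMSO basal and 100% = reference agonist control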
Vitamin D3 receptor (Homo sapiens), sequence (P11473 whole entry, looked up): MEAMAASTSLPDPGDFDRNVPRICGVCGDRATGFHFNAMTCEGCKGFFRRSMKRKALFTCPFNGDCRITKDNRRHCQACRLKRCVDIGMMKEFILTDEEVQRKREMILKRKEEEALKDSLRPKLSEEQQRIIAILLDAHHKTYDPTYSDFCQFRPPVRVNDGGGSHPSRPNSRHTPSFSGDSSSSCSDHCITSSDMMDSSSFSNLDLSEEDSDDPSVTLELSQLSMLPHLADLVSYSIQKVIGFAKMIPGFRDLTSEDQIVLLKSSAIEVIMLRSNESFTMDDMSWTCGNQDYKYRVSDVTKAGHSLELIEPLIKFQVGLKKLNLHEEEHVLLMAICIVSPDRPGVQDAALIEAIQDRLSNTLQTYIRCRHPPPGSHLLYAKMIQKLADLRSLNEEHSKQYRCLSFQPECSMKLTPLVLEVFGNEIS
In short: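 β-lactamase reporter, VDR-UAS-bla HEK293T, agonist mode. Cells plated 5 h at 37 °C, compound titration 16 h at 37 °C, CCF4 dye 2 h RT, ratio 460/530 nm. Hill fit → EC50, efficacy vs 50 nM 1α,25-(OH)2D3.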

[14] = target: Retinoic acid receptor RXR-alpha (Homo sapiens) (UniProt P19793); assay: qHTS assay for small molecule agonists of retinoid X receptor alpha signaling (AID 588544);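 also: 0% = DMSO basal wells and 100% = reference agonist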
Retinoic acid receptor RXR-alpha (Homo sapiens), sequence (P19793 whole entry, looked up): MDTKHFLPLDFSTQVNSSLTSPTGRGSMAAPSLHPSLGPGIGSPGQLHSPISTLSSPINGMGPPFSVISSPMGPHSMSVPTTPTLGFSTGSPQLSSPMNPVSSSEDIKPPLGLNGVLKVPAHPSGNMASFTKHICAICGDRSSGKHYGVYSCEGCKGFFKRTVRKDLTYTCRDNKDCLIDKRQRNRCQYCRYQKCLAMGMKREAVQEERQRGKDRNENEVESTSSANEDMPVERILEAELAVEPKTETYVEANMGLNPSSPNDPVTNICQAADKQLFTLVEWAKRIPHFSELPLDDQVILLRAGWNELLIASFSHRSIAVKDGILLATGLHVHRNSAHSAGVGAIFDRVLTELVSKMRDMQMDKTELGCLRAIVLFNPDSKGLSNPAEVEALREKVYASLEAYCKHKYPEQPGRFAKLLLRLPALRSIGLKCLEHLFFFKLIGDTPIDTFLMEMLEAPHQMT

[15] = target: Thyroid hormone receptor beta (Homo sapiens) (UniProt P10828); assay: qHTS assay for small molecule agonists of thyroid hormone receptor beta signaling (AID 588545)
In short: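 Agonist activity was read as beta-lactamase CCF4 fluorescence (405 ex, 460/530 em), scaled between DMSO (0%) and 10 nM T3 (100%), then Hill-fitted for EC50 and efficacy. HEK 293 TR-UAS-bla cells in 2% charcoal/dextran FBS medium were exposed 18 h at 37 C.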

[16] = qHTS assay for small molecule antagonists of retinoid X receptor alpha signaling (AID 588546; active = well fitted inhibition curve with a large enough effect in the signal ratio, with a control signal flat, not every such curve was filed as active; the % refers to the signal ratio); conditions: HEK293T RXRa-UAS-bla, beta-lactamase ratio, antagonist mode; measured here: W530 green channel, cytotoxicity proxy
In short: (§2)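 Beta-lactamase reporter inhibition, read as CCF4 fluorescence ratio (ex 405, em 460/530 nm) after 2 h at RT. HEK293T UAS-bla cells, 2500/well, were stimulated with 9-cis-RA at 500 or 100 nM final alongside test compound for 18 h at 37 C.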

[17] = target: Retinoic acid receptor RXR-alpha (Homo sapiens) (UniProt P19793); assay: as above; conditions: HEK293T RXRa-UAS-bla, beta-lactamase ratio, antagonist mode
In short: as §2

[18] = target: Thyroid hormone receptor beta (Homo sapiens) (UniProt P10828); assay: qHTS assay for small molecule antagonists of thyroid hormone receptor beta signaling (AID 588547; active = well fitted inhibition curve with a large enough effect in the signal ratio, with a control signal flat, not every such curve was filed as active; the % refers to the signal ratio); conditions: TR-UAS-bla HEK293, beta-lactamase ratio, antagonist mode, 18 h
In short: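 Inhibition of T3-driven (0.4nM final) beta-lactamase reporter activity was measured over 0.59 nM to 92 uM compound after 18 h at 37 C. The cells were GripTite HEK293 TR-UAS-bla in charcoal/dextran-stripped serum, with CCF4 ratio read-out and IC50 from Hill fits.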

[19] = qHTS assay for small molecule activators of the p53 signaling pathway (AID 651743; active = well fitted activation curve with a large enough effect in the signal ratio, not every such curve was filed as active; the % refers to the signal ratio; also: series mostly up to about 92 µM; % of control where 0% means no effect); conditions: HCT-116 p53RE-bla, beta-lactamase FRET ratio, 16 h; activation: stronger effect = higher value
In short: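 Screen for p53 pathway agonists uses stably transfected p53RE-bla HCT-116 cells, 4,000 per well, treated 16 h at 37 C with compounds in DMSO.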

[20] = qHTS assay for environmental chemicals that activate the Aryl hydrocarbon Receptor (AhR) signaling pathway (AID 651777; active = well fitted curve in the direction sought with a large enough effect; an effect the other way counts as inactive or inconclusive; also: % of control where 0% means no effect; nearly all actives have a fitted effect of over 15% in size); conditions: 1A2-DRE human hepatoma cells, luciferase, 24 h; activation: stronger effect = higher value
In short: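 Human hepatoma 1A2-DRE cells stably carrying a DRE/CYP1A2 promoter–luciferase reporter, 1,200 cells/well, exposed to compound 24 hr at 37 C. Luciferase read by One-Glo luminescence after 30 min at room temperature; increased signal marks AhR activation.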

[21] = target: Peroxisome proliferator-activated receptor alpha (Homo sapiens) (UniProt Q07869); assay: qHTS assay for small molecule agonists of the peroxisome proliferator-activated receptor alpha (PPARalpha) signaling pathway (AID 651778; active = well fitted curve in the direction sought with a large enough effect; an effect the other way counts as inactive or inconclusive; also: % of control where 0% means no effect); conditions: PathHunter PPARalpha complementation, chemiluminescence, 6 h; max response: stronger effect = higher value
Peroxisome proliferator-activated receptor alpha (Homo sapiens), sequence (Q07869 whole entry, looked up): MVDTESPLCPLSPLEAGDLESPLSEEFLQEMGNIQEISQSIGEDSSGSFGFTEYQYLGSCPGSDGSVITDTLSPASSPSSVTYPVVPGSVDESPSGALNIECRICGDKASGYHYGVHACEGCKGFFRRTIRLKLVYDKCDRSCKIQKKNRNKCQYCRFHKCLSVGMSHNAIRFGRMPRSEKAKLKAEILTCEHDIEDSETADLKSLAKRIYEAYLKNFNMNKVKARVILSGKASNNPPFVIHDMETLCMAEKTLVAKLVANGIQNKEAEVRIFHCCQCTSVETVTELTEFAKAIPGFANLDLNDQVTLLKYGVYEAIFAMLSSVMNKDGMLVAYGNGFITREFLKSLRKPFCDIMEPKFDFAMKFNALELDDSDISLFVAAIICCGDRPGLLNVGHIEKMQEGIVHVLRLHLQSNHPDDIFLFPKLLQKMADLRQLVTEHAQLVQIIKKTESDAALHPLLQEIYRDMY
In short: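 Chemiluminescence from complemented enzyme reported PPARalpha activation in cells after 6 hr of compound treatment at 37 C. The detection reagent was incubated for 60 min at room temperature, and compounds were scored as agonists.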

[22] = qHTS assay for cell viability of HEK293 cells (AID 743288; active = well fitted curve in the direction sought with a large enough effect; an effect the other way counts as inactive or inconclusive; also: % is scaled to controls: 0 for no effect and ±100 for the full control effect; nearly all actives have a fitted effect of over 50% in size); conditions: ATP luminescence (CellTiter-Glo), 18 h; max response: stronger effect = lower value
In short: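 Environmental chemicals tested in qHTS format against parental HEK293 cells; 18 h treatment, 37 C; read-out ATP luminescence (CellTiter-Glo), 30 min RT development.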

[23] = qHTS assay for cell viability of the p53RE-bla HCT-116 cell line (AID 743292; active = well fitted curve in the direction sought with a large enough effect; an effect the other way counts as inactive or inconclusive; also: % is scaled to controls: 0 for no effect and ±100 for the full control effect; nearly all actives have a fitted effect of over 55% in size)
In short: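 CellSensor p53RE-bla HCT-116 cells (4,000/well) pre-incubated 5 h at 37 C, then exposed to compounds in DMSO for 16 h at 37 C. Viability read as ATP content by CellTiter-Glo luminescence after 30 min at room temperature.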

[24] = target: Nuclear receptor subfamily 1 group I member 2 (Rattus norvegicus) (UniProt Q9R1A7); assay: qHTS assay for small molecule activators of the rat pregnane X receptor (rPXR) signaling pathway (AID 651751; call rule not given here; also: 0% is about no effect); conditions: rPXR reporter cells, luciferase (One-Glo), 24 h
Nuclear receptor subfamily 1 group I member 2 (Rattus norvegicus), sequence (Q9R1A7 whole entry, looked up): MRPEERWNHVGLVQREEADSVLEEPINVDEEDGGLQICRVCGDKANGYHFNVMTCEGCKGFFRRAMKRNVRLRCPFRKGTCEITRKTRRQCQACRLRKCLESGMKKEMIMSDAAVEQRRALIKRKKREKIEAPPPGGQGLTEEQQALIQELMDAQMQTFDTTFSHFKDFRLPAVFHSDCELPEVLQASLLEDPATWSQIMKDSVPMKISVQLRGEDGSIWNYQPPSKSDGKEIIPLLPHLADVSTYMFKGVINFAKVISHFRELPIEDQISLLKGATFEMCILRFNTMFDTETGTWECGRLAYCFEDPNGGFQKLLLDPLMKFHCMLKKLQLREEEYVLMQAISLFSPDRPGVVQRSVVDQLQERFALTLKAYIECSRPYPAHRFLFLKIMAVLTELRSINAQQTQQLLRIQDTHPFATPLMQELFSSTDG

[25] = qHTS assay for small molecule activators of the human pregnane X receptor (PXR) signaling pathway (AID 720659; call rule not given here; also: 0% is about no effect)
[26] = target: Glucocorticoid receptor (Homo sapiens) (UniProt P04150); assay: qHTS assay for small molecule agonists of glucocorticoid receptor signaling (AID 588532; active = well fitted curve in the direction sought with a large enough effect in the signal ratio, with a control signal flat; the % refers to the signal ratio;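 also: 100% = dexamethasone at 0.1 µM and 0% = DMSO only wells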); conditions: HeLa MMTV-bla, beta-lactamase ratio, agonist, 18 h; activation: stronger effect = higher value, percent of dexamethasone control, DMSO zero
In short: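 Quantitative HTS using CellSensor MMTV-bla HeLa cells in charcoal/dextran-treated serum; compounds tested up to 92 uM. After 18 h at 37 C, CCF4 dye reported reporter induction.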

[27] = target: Vitamin D3 receptor (Homo sapiens) (UniProt P11473); assay: qHTS assay for small molecule antagonists of vitamin D receptor signaling (AID 588541)
In short: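 Antagonist-mode beta-lactamase reporter assay: HEK293T VDR-UAS-bla cells were exposed to titrated compound alongside 1-alpha,25-dihydroxyvitamin D3 at 3 nM final for 16 h. Values were normalized to the 50 nM agonist control and DMSO basal, with IC50 and efficacy from Hill equation fits.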

[28] = qHTS assay for small molecule activators of the nuclear factor-kappa B (NF-kB) signaling pathway (AID 651749; active = well fitted activation curve with a large enough effect in the signal ratio; the % refers to the signal ratio; also: series mostly up to about 77 µM; % of control where 0% means no effect); conditions: NF-kB-bla ME-180 cells, beta-lactamase FRET ratio, 16 h; activation: stronger effect = higher value
In short: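 Stably transfected ME-180 line; NF-kB response element upstream of beta-lactamase. Treatment: compound or DMSO, 16 hr. Detection: fluorescent FRET substrate.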

[29] = qHTS assay for small molecule agonists of the antioxidant response element (ARE) signaling pathway measured by Nrf2-dependant transcriptional activity (AID 720636; active = well fitted curve in the direction sought with a large enough effect in the repeat runs; an effect the other way counts as inactive or inconclusive; also: % of control where 0% means no effect)
In short: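 ARE-luc HepG2 cells carrying an Nrf2-responsive luciferase reporter, in medium with 1% dialyzed FBS, exposed to compound for 16 hr at 37 C, 5% CO2. Luminescence read 30 min after ONE-Glo addition.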

[30] = qHTS assay for small molecule agonists of the antioxidant response element (ARE) signaling pathway measured by Nrf2-dependant transcriptional activity - cell viability counter screen (AID 720653; active = well fitted curve in the direction sought with a large enough effect in the repeat runs; an effect the other way counts as inactive or inconclusive; also: % is scaled to controls: 0 for no effect and ±100 for the full control effect); conditions: ARE-bla HepG2 viability, CellTiter-Glo ATP luminescence, 16 h; max response: stronger effect = lower value
In short: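 Cytotoxicity counter screen: intracellular ATP quantified by CellTiter-Glo luminescence in the same ARE-bla HepG2 plates, after 16 h compound exposure and a 2 h beta-lactamase substrate step.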

CCOP(=S)(S)OCC
11%: max response [9]
-11.3%: max response [16]
inactive: Potency [1] | Potency [2] | activation [3] 24.9% | Potency [4] | Potency [5] | activation [6] 1.65% | Potency [7] | outcome [8] | Potency [10] | Potency [11] | Potency [12] | outcome [13] | Potency [14] | Potency [15] | max response [17] -16.6% | activity change % (negative = inhibition) [18] 8.37% | activation [19] -1.75% | activation [20] 0.356% | max response [21] -2.08% | max response [22] -0.594% | Potency [23] | max response [24] 1.97% | outcome [25]

C=CC1(C)OC(=O)N(c2cc(Cl)cc(Cl)c2)C1=O (stereo not drawn)
-0.794%: max response [16]
inactive: Potency [1] | Potency [2] | Potency [5] | activation [6] -2.77% | activation [26] -11.4% | Potency [7] | outcome [8] | Potency [10] | Potency [11] | Potency [12] | Potency [27] | outcome [13] | Potency [15] | max response [17] -13.3% | activation [28] -0.261% | activation [20] -0.237% | max response [21] -2.56% | Potency [29] | max response [30] -7.58% | max response [22] -8.07% | Potency [23] | max response [24] -0.0091%
-9.9%: max response [9]

CCOc1nc(NC)nc(NC(=O)NS(=O)(=O)c2ccccc2C(=O)OC)n1
-10.6%: max response [16]
16.6%: max response [9]
inactive: Potency [1] | Potency [2] | activation [3] -6.67% | Potency [5] | activation [6] -2.84% | activation [26] 15% | Potency [7] | outcome [8] | Potency [10] | Potency [11] | Potency [12] | outcome [13] | Potency [15] | max response [17] 20.8% | activation [19] -5.96% | activation [28] 1.48% | activation [20] 0.873% | max response [21] -5.58% | Potency [29] | max response [30] 13.3% | max response [22] 9.14% | max response [24] 1.05%
